Hits are enriched below; roughly 3.7% of the tested compounds scored in any of these assays.
RE007 growth inh = less growth of the S. pombe RE007 Vpr strain | actives 0.21% (n = 360,000) | Potency, µM (doses to about 92.2 µM), for inactives: top-dose activity change, negative = less growth, actives largely listed as inhibitors | S. pombe RE007 Vpr strain, BacTiter-Glo ATP luminescence, 24 h; active = well fitted falling curve with a large enough effect; inconclusive = small, poorly fitted or top-dose-only effect; inactive = no such curve, though single readings can be large or run the other way; note: nearly all actives have a fitted effect of over 50% in size
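Fission yeast strain RE007, carrying one chromosomally integrated HIV-1 vpr copy, was seeded at OD 0.01 in PMG+AL medium with 23 nL pinned compound. After 24 h at 30 °C and 99% humidity, viability was read by BacTiter-Glo luminescence.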
TbPYK inhibitor = inhibitors of Trypanosoma brucei pyruvate kinase. TbPYK enzyme, Kinase-Glo Plus ATP luminescence, 45 min. Potency, µM (titrated, usually from 76.8 µM), for the others: at the top dose activity, negative = inhibition, hits mostly inhibitors. actives 0.12% (n = 410,000). Q57TT1; note: nearly all actives have a fitted effect of over 50% in size
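Quantitative HTS: titrated library compounds versus trypanosomal pyruvate kinase in TEA buffer (pH 7.2) containing KCl, MgCl2, BSA and Tween-20. Reactions were initiated with ADP, 130 uM final. Kinase-Glo Plus luminescence was read after 45 min at RT.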
FMDV inh = blocks foot and mouth disease virus; FMDV antiviral cell-based qHTS; Potency, µM (top dose mostly 57.9 µM), for inactives: at the highest dose activity change, negative = inhibition, hits mostly inhibitors; actives 1.2% (n = 410,000); AID 1159524; calls by dose curve; tested in HEK293T cells; note: read-out not given here; nearly all actives have a fitted effect of over 45% in size
Sm TGR inh = S. mansoni TGR enzyme inhibition; actives 3% (n = 360,000); Potency, µM (titrated, usually from 114 µM), for the others: at the top dose activity change, negative = inhibition, actives largely listed as inhibitors; purified TGR, DTNB reduction, TNB absorbance 405 nm; Q962Y6; note: nearly all actives have a fitted effect of over 60% in size
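First, TGR (20 nM dispensed) and NADPH were mixed with compound. Second, a 15 min room-temperature incubation followed. Third, further NADPH and then DTNB were added to start the reaction. Finally, TNB absorbance was monitored kinetically.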
An asterisk follows results filed as active; ? = inconclusive; . = not tested or not shown; [ ] = remark or other dose. Unless noted, calls come from the whole dose curve; as a rule, active = well fitted curve in the direction sought with a large enough effect; inconclusive = small, poorly fitted or top-dose-only effect, or another doubt; inactive = no such curve, though single readings can be large; an effect the other way counts as inactive or inconclusive. % is set by controls: 0 for no effect and ±100 for the full control effect; potency is the fitted concentration of half-maximal effect.

SMILES | RE007 growth inh | TbPYK inhibitor | FMDV inh | Sm TGR inh
COc1cc(OC)c(OC)cc1/C=N/Nc1ccc(Cl)nn1 | -15% | 2% | -1% | 8%
Cc1ccccc1-c1noc(CSc2nnc(Cc3ccccc3)n2-c2ccc(F)cc2)n1 | . | 1% | 0% | 8%
C=C1C(=O)OC2CC3(C)OC3CCC(C)=CC(OC(C)=O)C12 (configuration not stated) | 15% | -13% | 35µM* | .
CN1CCCC(CN(C)C(=O)c2cnn(-c3nccc(-c4ccccc4C(F)(F)F)n3)c2C2CC2)C1 (configuration not stated) | . | . | -13% | .
COc1cc(C2OCC3C(c4ccc(OC5OC(CO)C(O)C(O)C5O)c(OC)c4)OCC23)ccc1O (configuration not stated) | -11% | -12% | -21% | 35µM*
COc1ccc(NC(=S)Nc2cccc([N+](=O)[O-])c2)cc1 | 3% | 1% | 21% | 20µM*
O=C(/C=C/c1ccco1)N1CCN(c2ccc(F)cc2)CC1 | 3% | 10% | 7% | 10µM*
Cc1oc(-c2ccccc2NS(C)(=O)=O)nc1CN(C)Cc1ccc(Cl)cc1 | . | . | 0% | .
CC(=O)c1ccccc1-c1csc2ncnc(Sc3nnnn3C)c12 | . | -10% | -17% | -31%
CCC(C)[C@H](NC(=O)NC1CCCc2ccccc21)C(=O)O (some centres not stated) | 6% | 1% | 18% | -16%
COC(=O)[C@@H]1CCCN1Cc1ccc2c(c1)CN(Cc1ccc3c(c1)CCO3)CCO2 | . | . | -7% | .
O=S(=O)(c1ccccc1)N1CCC2(CCN(c3cccc(-c4ccccc4)c3)CC2)CC1 | . | 0% | -27% | .
CCc1nc2cc(C(=O)N(C)CC3CCCN(C)C3)cc(NC(=O)c3ccccc3OC)c2n1C (configuration not stated) | . | . | -6% | .
CCC(C)NC(=O)c1sc2nc(C)c(C(=O)Nc3ccc(C)cc3C)c(-c3ccc(NC(C)=O)cc3)c2c1N (configuration not stated) | . | -4% | -11% | 0%
Cc1ccc(NC(=O)CSC2=C(C#N)C(c3ccco3)C3=C(CCCC3=O)N2)cc1 (configuration not stated) | 21% | 2% | -5% | -26%
Cc1oc(-c2ccccc2NC(=O)C2CCC2)nc1CNC(=O)c1ccccn1 | . | . | -6% | .
CCN1C(=O)[C@H]2[C@@H](c3ccc(-c4ccc5c(c4)OCO5)c(OC)c3)N[C@@](CC(C)C)(C(=O)OC)[C@H]2C1=O | -6% | -1% | -22% | 50µM*
O=C(/C=C/c1ccco1)N1CCc2ccccc21 | ? | ? | -45% | 7.9µM*
O=C(CSc1ccc(-c2ccncc2)nn1)c1ccccc1 | 6% | -5% | ? | -2%
Fc1ccc(N2CCN(Cc3ccc4c(c3)CN(Cc3cccn3-c3ncccn3)CCO4)CC2)cc1 | . | . | -12% | .
CCOc1ccc(NC(=O)c2c(NCc3ccc(C)o3)sc3c2CCC(C)C3)cc1 (configuration not stated) | . | -17% | 19% | 25µM*
Cc1ccc2cc(CNC(C)c3cccc4ccccc34)c(N3CCC(O)CC3)nc2c1 (configuration not stated) | . | . | 0% | .
CCCCCNC(=O)C(c1ccc(C(F)(F)F)cc1)n1c(=O)c(-c2ccco2)nc2ccccc21 (configuration not stated) | -13% | . | -11% | .
CC(C)SC1=NC(C)(C)C=C(/C=C/c2c(Cl)cccc2Cl)N1 | -16% | 3% | ? | 20µM*
Cc1nonc1C(=O)N/N=C/c1ccc([N+](=O)[O-])o1 | -24% | -1% | -20% | 45µM*
SMILES | RE007 growth inh | TbPYK inhibitor | FMDV inh | Sm TGR inh
CC1CCCCN1CC(=O)c1ccc2cc[nH]c2c1 (configuration not stated) | 1% | -9% | 14% | 8.9µM*
O=C(O)c1cccc(N2C(=O)c3ccc(C(=O)c4cccc([N+](=O)[O-])c4)cc3C2=O)c1 | 10% | -7% | -4% | 50µM*
O=C(OC[C@H]1O[C@@H](OC(=O)c2cc(O)c(O)c(OC(=O)c3cc(O)c(O)c(O)c3)c2)[C@H](OC(=O)c2cc(O)c(O)c(OC(=O)c3cc(O)c(O)c(O)c3)c2)[C@@H](OC(=O)c2cc(O)c(O)c(OC(=O)c3cc(O)c(O)c(O)c3)c2)[C@@H]1OC(=O)c1cc(O)c(O)c(OC(=O)c2cc(O)c(O)c(O)c2)c1)c1cc(O)c(O)c(OC(=O)c2cc(O)c(O)c(O)c2)c1 | . | . | -12% | 45µM*
Cc1ccc(S(=O)c2ccc([N+](=O)[O-])c3nonc23)cc1 (configuration not stated) | ? | 6.3µM* | ? | .
Cc1ccc(-c2ccc(CCC(=O)O)n2C(C)C)cc1 | 2% | -2% | -21% | 25µM*
O=c1[nH]c2cc3c(cc2cc1CN(Cc1nnnn1CC1CCCO1)C1CCCC1)OCO3 (configuration not stated) | 40% | 4% | 19% | 25µM*
CCOc1ccc2cc(-c3nnc(Nc4ccccc4F)s3)c(=O)oc2c1 | . | -6% | 29% | 0%
CC(=O)Nc1ccc(S(=O)(=O)NC2(C(F)(F)F)C(=O)Nc3c2c(=O)[nH]c(=O)n3-c2cccc(Cl)c2)cc1 (configuration not stated) | . | -3% | -11% | -1%
CCCCCCn1c2c(c(=N)c3c1CCC3)CCC2 | -9% | -4% | ? | 1%
CC(C)Cc1ccc(C(C)/C=C2/CCC(CN3CCCCC3)C2=O)cc1 (configuration not stated) | ? | -9% | 40µM* | .
O=C(Nc1nc(-c2ccco2)c(-c2ccco2)s1)c1ccc(F)cc1F | 80% | ? | 20% | 10µM*
CCN1C/C(=C/c2ccc(N3CCOCC3)cc2)C(=O)/C(=C/c2ccc(N3CCOCC3)cc2)C1 | ? | -3% | 28µM* | -20%
O=c1c(-c2ccco2)[n+]([O-])c2ccccc2n1OCc1ccccc1[N+](=O)[O-] | -10% | -4% | -13% | 16µM*
CC1(C)CC(=O)C2=C(C1)OC(N)=C(C#N)C2c1ccc[nH]1 (configuration not stated) | -5% | -1% | -7% | 18µM*
Cc1ccc(S(=O)(=O)CC#CCOC(=O)c2ccc([N+](=O)[O-])cc2)cc1 | . | . | . | 0.63µM*
COc1ccc(NC(=O)c2oc3ccccc3c2NC(=O)C2CCCCC2)c(OC)c1 | . | 4% | 3% | -3%
CCN(Cc1ccc(OC)c(F)c1)C(=O)CCl | 12% | 0% | ? | 11µM*
CCn1c(-c2c(Cl)c(C)nn2C)n[nH]c1=S | 16% | ? | -14% | ?
COc1ccc(CN2CCNC(=O)C2CC(=O)O)c(OC)c1 (configuration not stated) | 8% | -6% | -14% | 35µM*
O=C(NCCN1CCOCC1)c1cnn(-c2nccc(-c3ccccc3F)n2)c1C1CC1 | . | . | 40% | .
CC(CNC(=O)c1cccnc1)NC(=O)c1cccnc1 (configuration not stated) | . | 3% | . | .
Cc1ccc(CCC(=O)Nc2nccs2)o1 | 0% | -2% | . | 45µM*
CCN1CCN(C(c2cccs2)C(C)NC(=O)c2ccccc2F)CC1 (configuration not stated) | -2% | -1% | 18% | -16%
c1ccc2c(c1)CCN(c1nc3cc4c(cc3s1)OCCO4)C2 | ? | -30% | 7.9µM* | -16%
Oc1cc(-c2nc3ccccc3s2)cc2c1OCCN(Cc1cccn1-c1ncccn1)C2 | . | . | 37% | .
O=C(Cn1ccn(-c2ccc(F)c(F)c2)c(=O)c1=O)Nc1ccccc1F | . | -1% | -15% | 1%
Cc1nc2cc(NC(=O)[C@@H]3C[C@@H](Sc4ccccn4)CN3Cc3cccc(Cl)c3)ccc2s1 | . | . | 5% | .

Screening results: PubChem, National Center for Advancing Translational Sciences (NCATS)
